Screens from PubChem.
The sample as a whole holds a higher share of hits than the screen did.
Pf Dd2 inh – blocks in vitro growth of P. falciparum Dd2; 4.3% of 120,000 active; AID 1347417; P. falciparum Dd2 growth, SYBR Green, 72 h; Potency, µM (highest dose often 28.9 µM), hits mostly inhibitors; active = well fitted inhibition curve with a large enough effect; also: nearly all actives have a fitted effect of over 65% in size
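Readout: SYBR Green fluorescence, 485 nm excitation, 535 nm emission, after ~16 h lysis at 37C. Before that, Dd2-infected red cells (2.5% hematocrit) grew 72 h with compound, 29 uM top final concentration.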
A number is an active result; 0 = inactive; [ ] = another dose, or the depositor's remark.

SMILES	Pf Dd2 inh
CCNC(=O)N1CCCC1c1noc(CCC(=O)NCc2cccc(C(F)(F)F)c2)n1 (configuration not stated)	0
Cc1noc(C)c1[S+](=O)([O-])N1CCC2OCCN(Cc3ccccc3)C(=O)C2C1 (configuration not stated)	0
COc1ccc(Br)cc1CNC(=O)c1cc2c(=O)n(C)c3ccccc3c2s1	0
CCOCCN1C(=O)COC[C@@H]1[C@H](O)c1ccc(NC(=O)c2cccnc2)cc1	0
Cc1ccc(NC(=O)CN2C(=O)c3ccccc3Sc3ccc(C(=O)N4CCOCC4)cc32)cc1C	0
CCOc1ccc(-c2ccc(NS(=O)(=O)c3cc(C)ccc3OC)cc2)nn1	10µM
Cc1ccc(C)c(NC(=O)CN(CCc2ccccc2)S(=O)(=O)c2ccccc2)c1	0
COc1ccccc1CNC(=O)CN1CC2CC(C1)[C@H]1CCCC(=O)N1C2 (some centres not stated)	0
COc1ccc2[nH]c(C[C@@H]3C[C@@H](C(C)C)[C@H](CNC4CCN(C(C)=O)CC4)C=C3C)nc2n1	0
COc1ccc(OC)c([S+](=O)([O-])c2nnn3c2nc(N2CCOCC2)c2ccccc23)c1	0
Cc1cc2cc(-c3c(C)noc3C)nc(N3CCN(C)C(=O)C3)c2o1	0
O=S(=O)(N[C@H]1[C@H](O)[C@H](O)C[C@@H]1c1ccccc1)c1ccc(C(F)(F)F)cc1	0
CCNC(=O)CCc1c(C)nn(-c2cccc(C)c2)c1Oc1ccccc1C	0
COCC1(CNC(=O)c2cccc(OC)c2)C[C@@H](O)[C@@H](O)C1 (some centres not stated)	0
Cc1ccc(CN2CC(Oc3ccccc3C(=O)N3CCOCC3)C2)cc1C	2.8µM
Cc1cn2nc(C(=O)N3CCC(C)CC3)cc2c(N(C)Cc2ccccc2)n1	11µM
C[C@]1(CO)[C@H]2Cc3sc(NC(=O)C4CCCCC4)nc3[C@@H](CC(=O)O)[C@]2(C)CC[C@H]1O	0
COc1ccc(Br)c(C(=O)N[C@@H]2C=C(C(=O)NCCC(N)=O)C[C@@H](O)[C@@H]2O)c1	0
CC(=O)Nc1ccc(Nc2ncnc3c2c(-c2ccccc2)cn3-c2ccc(C)c(Cl)c2)cc1	7.1µM
CCn1nccc1C(=O)N1C[C@@H]2CCCN3CCC[C@@H]([C@H]23)[C@H]1CCCC(=O)N1CCOCC1	0
COc1ccccc1N1CCN(C(=O)c2cnn(-c3cccc(Cl)c3)c2C2CCN(C(=O)OC(C)(C)C)CC2)CC1	7.9µM
COCCN1C(=O)c2cccn2CC1CNC(=O)c1sc(C)nc1C (configuration not stated)	0
COc1cccc(N2C(=O)NC(=NC3CCCCC3)C23CCN(C(=O)c2ccccc2)C3)c1 (configuration not stated)	0
CCCNC(=O)NC[C@@H]1C=C(C)[C@H](Cc2nc3nc(OC)ccc3[nH]2)C[C@H]1C(C)C	10µM
COc1ccc(C(=O)N[C@@H]2CN(C(=O)Nc3ccc(OC(F)(F)F)cc3)CCC[C@H]2O)cc1	5.01µM
SMILES	Pf Dd2 inh
CCOCc1nc(C2CCCN(C(=O)c3ccc(OC)cc3)C2)no1 (configuration not stated)	0
O=C(Cc1ccccc1)N1CCC2(CCCCO2)CC1	0
CCc1ccc2oc(-c3cccc(NC(=O)c4ccc(-c5cccc([N+](=O)[O-])c5)o4)c3)nc2c1	2µM
Cn1cccc1CN1CC2(C1)NC(=O)c1ccccc1O2	0
O=C1CCC(C(=O)N2CCSCC2)CN1CCc1cccc(F)c1 (configuration not stated)	0
CCc1ccccc1NC(=O)CN1C(=O)c2cccnc2Sc2ccccc21	0
O=C(Cc1ccccc1F)N1C[C@@H](CO)[C@H](c2nc(C3CC3)no2)C1	0
CCOC(=O)N1CCc2c(sc3c2c(=O)n(CCc2ccccc2)c(=O)n3CC(=O)Nc2cccc(C)c2)C1	0
COc1cc(C)c2c(c1C)C[C@H](C(C)C(=O)N1CCN(CCO)CC1)CC2 (some centres not stated)	0
O=C1CCCN1CCc1nc(C2CCOC2)nn1-c1cccnc1 (configuration not stated)	0
CCc1nc2c(c(-c3ccc(Cl)cc3)n1)CCN(Cc1ccnn1C)CC2	0
COc1ccc(OCC2c3cc(OC)c(OC)cc3CCN2C(=O)COc2ccc(Cl)cc2Cl)cc1 (configuration not stated)	10µM
CN(Cc1nc(-c2ccccc2)cs1)C(=O)c1cccc(-n2cnnc2)c1	0
Cc1ccc(CN2CCC(C3CCN(S(C)(=O)=O)CC3)C2)o1 (configuration not stated)	0
COc1cccc(CN2CCNc3cnc(Nc4ccccc4)cc3C2)c1	0
CN1C[C@@H](NS(C)(=O)=O)C[C@H]1c1nc(-c2ccncc2)no1	0
COC(=O)c1cc2sc(C)cc2n1Cc1ccccc1	0
Cc1cc(C)c(S(=O)(=O)c2nnn3c2nc(NCCCOC(C)C)c2ccccc23)c(C)c1	0
COc1ccc(C(=O)N[C@@H]2CCC[C@@H]2C(=O)N2CCN(c3ccccc3F)CC2)cc1	10µM
CC1(CNC(=O)c2ccc3ccccc3n2)CCOCC1	0
CN(C)C[C@@H]1CN(c2ncccn2)C[C@H]1NC(=O)c1ccccc1F	0
CCOc1ccc(C(=O)NC2CCN(c3cc(-c4ccc(OC)cc4)[nH]n3)C2)cc1 (configuration not stated)	0
O=C(NCc1cc(F)ccc1F)C1CCc2sc(C(=O)N3CCOCC3)cc2C1 (configuration not stated)	0
CN(C)[C@@H]1CN(Cc2ccccc2F)CC[C@@H]1CNC(=O)C1CC1	0
C[C@H](O)c1c(-c2ccc(Cl)cc2)noc1C(=O)N(C)C	0
SMILES	Pf Dd2 inh
COc1cccc(NC(=O)N2CCN(C(=O)c3cccnc3)[C@@H](C(=O)N[C@H]3CCCNC3=O)C2)c1	0
Cc1cccc(CC(=O)N2[C@@H]3CC[C@H]2CC(NC(=O)c2ccncc2)C3)c1 (some centres not stated)	0
Cc1ccc(F)cc1-c1cccc(CCOc2cnc3c(ccn3CC(=O)O)c2)c1	0
COc1ccc(N2CCN(C(=O)CCc3c(C)nc4cc(-c5ccc(Cl)cc5)nn4c3C)CC2)cc1	0
c1ccc(CCCN2CC[C@H](c3nc4ccccc4[nH]3)C2)cc1	0
CCCN(C(=O)c1nn(-c2ccc(OC)c(Cl)c2)c(=O)c2c1c1ccccc1n2C)c1ccccc1F	0
O=[S+]1([O-])NCC2(CCN(Cc3cccc4ccccc34)CC2)Nc2ccccc21	0
CCOC(=O)C1CCN(CCC(=O)Nc2ccc(OC)cc2)CC1	0
Cc1noc(C)c1-c1cc2cc(CN(C)C)oc2c(Nc2ccncn2)n1	0
CCCS(=O)(=O)N[C@H]1CO[C@H]2[C@@H]1OC[C@H]2OC(=O)Nc1ccc(C(C)=O)cc1	0
c1ccc(-c2ccnc3nc(C4CCC4)nn23)cc1	0
COc1ccc(C2C=C(c3ccc(Cl)cc3)Nc3nc(-c4ccc(Cl)cc4)nn32)cc1 (configuration not stated)	0.1µM
CC(=O)N1CCC(Cn2cc(Cn3c(C)nc4ccccc43)nn2)CC1	0
CCC1CCCCN1S(=O)(=O)c1ccc(NC(=O)c2cc(=O)c3c(C)cc(C)cc3o2)cc1 (configuration not stated)	0
COCCOC1CCOC2(CCN(C(=O)c3nccc4ccccc34)CC2)C1 (configuration not stated)	0
CCc1cccc(C)c1Nc1c(-c2ccccc2)nc2sccn12	0
CCN1CCC(N2CC(Oc3cccc(C(=O)NCC4CC4)c3)C2)CC1	0
CCCS(=O)(=O)N1CCc2nn(CCOC)c(=O)n2CC1	0
c1ccc(CN2CCNc3cnc(-c4ccc(N5CCOCC5)cc4)cc3C2)cc1	0
O=C(Nc1ccc2[nH]ccc2c1)c1ccc(-c2ncc3cnc(C4=CCOCC4)cn23)cc1	1.58µM
Cc1ccc(CC(=O)N2CCCN(S(C)(=O)=O)c3ccccc32)cc1	0
